Source: the supplement of paper PMC6555819

The sequences below were run on VDR:RXRa (NR concentration 270 nM, RXRa partner concentration 90 nM) (assay: PBM binding z-score (relative to random genomic background probes); higher = stronger binding; sequences stand for … in GC…GCGATTGACAGCGTAGAATGAAGG).
Method: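 Protein-binding microarray (Agilent 4x180K custom design, double-stranded 60-nt probes: 5' GC cap, 34-nt variable region, 24-nt constant primer region; full probe sequence given). Purified or IVT nuclear receptor:RXRα heterodimers (3:1 NR:RXRα, mostly 270:90 nM) or homodimers were incubated for 1 h in PBS with 2% milk and no ligand, then detected with Alexa488 antibodies. Fluorescence from o1-orientation probes (~5 replicates averaged) was converted to z-scores against 500 random hg19 background probes. Variable regions are seed direct-repeat (DR0–DR5) sites, all their single-nucleotide variants and half-site ablations.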

Row | Sequence | PBM binding z-score
1 | TCTAGCAGGCCAGAGGGTCACACAAGAGGTACGG | 2.26
2 | TCTTGTAGATCAAAGGTTGAGAAAGCCGAAGCCT | 0.408
3 | GCTCGGAGGGCAAGGTCAGAGCTTTGTCCGTAGA | 1.72
4 | CCTACTGGGCCAAGGGTCATTGATTCCAATGCTC | 3.45
5 | GCTCGGAAGACAAGGTCAGAGCTTTGTCCGTAGA | 0.859
6 | CAAACTAGGTCAGAGAGGTCAAAGTCCGTGCGTA | 7.57
7 | TCATTTAGGTAAAAGGTGAAAGTCGGTGTGGTAA | 1.4
8 | ACAATGAGGTTATTAAGATCAGGGAATTGCGGTC | 2.56
9 | CGTCAAAGTGCAACTAAGGTAACGTAAAGCACGC | 0.866
10 | CCGAGTAGGTTATGGGGCATCCAGGCAACGGTGA | -0.0665
11 | GGAACGAGGGCAAAGTTGATAGGATCTGTCGACG | 1.37
12 | TCAGACAGGTGAAGGTAACCCAGGTACGCAGTCG | 0.641
13 | GATACAGGGTTAGCTAGAGGCCAGAGTATGGAAA | 0.139
14 | TCTGCTAGGTCAACGATGGTCAGCCAATCTGCTA | 1.66
15 | CCTTATGGGTCACGAGGTTATAGCACGACGAGCG | 4.4
16 | AGTATGAGGTTAAGATCAGGGAAACAGAATACAT | 1.18
17 | CCTTACGGGTCACGAGGTTATAGCACGACGAGCG | 5.23
18 | TCTGCTAGGTCAACGATGCTCAGCTAATCTGCTA | 1.15
19 | ACTATTAGTTGAGACGAGGGCAGCCGATAGGTTG | 0.339
20 | TCTTGTAGATCACGCAGGTTAAGAAAGCCTGAGT | 0.662

Row | Sequence | PBM binding z-score
21 | TCTAGTTGGTCACGAAGGTCACACACGACGGGTA | 4.98
22 | GCTTGTAGATCAAGATTAAGAAAGACTAAGCTAA | -0.528
23 | TCTATTAGTTGAAGGGCAGCCGACGAGTCCGTTT | 0.97
24 | CCTATAAGTTGACCATAAGGGCAACCGAAGCTCG | 1.06
25 | AGAATGAGGTTTTTAAGATCAGGGAATTGCGGTC | -0.0674
26 | ATCTCTAGGTTACAAGTTCAGTGAAAGAGAGGAC | 2.7
27 | CCAGACAGCTGAGAAGGTAACTCAGCCTCGATTA | -0.312
28 | ACTCGGAGGACCAAGGTCAGAGCTACGCCAGTGA | 1.34
29 | TGAATGAGCTTATAAGATCAGGGAACGTTGCAAA | -0.361
30 | TTACCATGGTGAGCTGAGGTCGTTGATCCAACTC | 1.57
31 | TATACAGGGTCAAAGGCCAGAGTCCGAATGTCGA | 4.8
32 | CAAATTAGGTCAAGAGGTCAAAGTCCGCTTCCCG | 6.35
33 | GCGACTGGGGCATCAGCAGGTTACCATCACTTAA | -0.265
34 | AGTCAAAGTTTAGGACGAGGTAACGTAAAGCACG | 0.00949
35 | ATTTCTAGGTAAAAGTTCAGTGAATCCCGAGGAT | 1.77
36 | ATCTCTAGGTAAAAGTTCAGTAAATCCCGAGGAT | 1.19
37 | GCTTACGGGGCAAAGGTTATAGCATGAATAGAAT | 2.08
38 | AGTCAAAGTTCAGGACGAGGTAACGTCAAGCACG | 3.07
39 | TCTAGCACGCCAGAGGGTCACTCAAGAGGTACGG | 1.37
40 | TGTTGTAGATCAACAGGAGGTTAAGAAAGATCGA | 0.37
